# From article PMC7862700, “An all-to-all approach to the identification of sequence-specific readers for epigenetic DNA modifications on cytosine”
# Assays:
# Assay in all cases: DAPPL (digital affinity profiling via proximity ligation, sequencing); 10 mM Tris-HCl pH 7.5, 50 mM NaCl, 1 mM DTT, 4% glycerol, room temperature, 30 min; GST-TFs on glutathione beads, 16-mer random dsDNA library, 0.1% formaldehyde crosslink after washing; high values mean tight binding
# FLI1 = target: T1, FLI1 (Homo sapiens, UniProt Q01543 1-452); details: protein: recombinant; tags: N-terminal GST; dsDNA, one strand shown
# T1 sequence: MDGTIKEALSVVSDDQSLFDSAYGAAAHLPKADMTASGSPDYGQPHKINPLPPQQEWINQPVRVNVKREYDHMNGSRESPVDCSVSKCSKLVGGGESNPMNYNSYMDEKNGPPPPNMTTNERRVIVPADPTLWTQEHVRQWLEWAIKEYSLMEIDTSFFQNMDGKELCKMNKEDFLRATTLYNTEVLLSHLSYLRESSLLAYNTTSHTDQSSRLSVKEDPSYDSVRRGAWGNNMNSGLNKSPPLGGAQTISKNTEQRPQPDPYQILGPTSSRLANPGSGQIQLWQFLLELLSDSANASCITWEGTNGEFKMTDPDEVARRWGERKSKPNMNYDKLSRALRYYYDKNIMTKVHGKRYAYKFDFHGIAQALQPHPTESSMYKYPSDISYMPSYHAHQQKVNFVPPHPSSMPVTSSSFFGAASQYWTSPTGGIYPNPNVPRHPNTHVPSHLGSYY
# Procedure, shortened: (§1)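 Pools of DNA-barcoded human transcription factors, expressed in yeast as GST fusions on glutathione beads and combined with a tag-only sample, were incubated with 200 nmole of a 16-mer random double-stranded DNA library. Incubation took 30 min at room temperature in Tris/NaCl/DTT/glycerol buffer and was followed by washing, 0.1% formaldehyde crosslinking, proximity ligation (BsaI/T4 ligase, 1 h, 37 °C), PCR amplification and sequencing on an Illumina NextSeq500. Binding signal is the ratio of a hexamer's read frequency for a factor to its frequency for the tag-only sample.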
# ELK1 = target: T2, ELK1 (Homo sapiens, UniProt P19419 1-428); details: protein: recombinant; tags: N-terminal GST; dsDNA, one strand shown
# T2 sequence: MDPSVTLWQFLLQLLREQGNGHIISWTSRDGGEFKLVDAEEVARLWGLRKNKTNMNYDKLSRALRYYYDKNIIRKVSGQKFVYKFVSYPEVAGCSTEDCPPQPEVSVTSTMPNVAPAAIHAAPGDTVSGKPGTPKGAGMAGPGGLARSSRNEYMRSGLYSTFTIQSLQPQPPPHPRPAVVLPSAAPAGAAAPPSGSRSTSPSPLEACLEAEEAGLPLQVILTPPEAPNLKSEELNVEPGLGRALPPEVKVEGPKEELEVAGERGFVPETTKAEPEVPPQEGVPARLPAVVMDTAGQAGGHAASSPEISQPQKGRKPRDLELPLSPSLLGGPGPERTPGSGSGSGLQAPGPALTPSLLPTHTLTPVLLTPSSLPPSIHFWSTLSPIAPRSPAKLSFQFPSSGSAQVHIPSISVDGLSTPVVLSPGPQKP
# Procedure, shortened: as §1
# GABPA = target: T3, GABPA (Homo sapiens, UniProt Q06546 1-454); details: protein: recombinant; tags: N-terminal GST; dsDNA, one strand shown
# T3 sequence: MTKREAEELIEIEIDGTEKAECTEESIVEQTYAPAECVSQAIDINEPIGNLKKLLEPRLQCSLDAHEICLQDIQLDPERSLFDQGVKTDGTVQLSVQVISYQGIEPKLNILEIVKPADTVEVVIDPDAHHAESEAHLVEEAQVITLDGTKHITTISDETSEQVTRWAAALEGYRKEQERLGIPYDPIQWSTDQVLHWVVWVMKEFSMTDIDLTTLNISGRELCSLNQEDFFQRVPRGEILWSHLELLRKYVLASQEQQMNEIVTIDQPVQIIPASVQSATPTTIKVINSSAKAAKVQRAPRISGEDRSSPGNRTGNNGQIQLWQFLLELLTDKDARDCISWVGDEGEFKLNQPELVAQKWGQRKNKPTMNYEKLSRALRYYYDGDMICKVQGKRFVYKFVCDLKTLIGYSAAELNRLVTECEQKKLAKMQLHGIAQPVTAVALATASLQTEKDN
# Procedure, shortened: as §1
# ERG = target: T4, ERG (Homo sapiens, UniProt P11308 1-479); details: protein: recombinant; tags: N-terminal GST; dsDNA, one strand shown
# T4 sequence: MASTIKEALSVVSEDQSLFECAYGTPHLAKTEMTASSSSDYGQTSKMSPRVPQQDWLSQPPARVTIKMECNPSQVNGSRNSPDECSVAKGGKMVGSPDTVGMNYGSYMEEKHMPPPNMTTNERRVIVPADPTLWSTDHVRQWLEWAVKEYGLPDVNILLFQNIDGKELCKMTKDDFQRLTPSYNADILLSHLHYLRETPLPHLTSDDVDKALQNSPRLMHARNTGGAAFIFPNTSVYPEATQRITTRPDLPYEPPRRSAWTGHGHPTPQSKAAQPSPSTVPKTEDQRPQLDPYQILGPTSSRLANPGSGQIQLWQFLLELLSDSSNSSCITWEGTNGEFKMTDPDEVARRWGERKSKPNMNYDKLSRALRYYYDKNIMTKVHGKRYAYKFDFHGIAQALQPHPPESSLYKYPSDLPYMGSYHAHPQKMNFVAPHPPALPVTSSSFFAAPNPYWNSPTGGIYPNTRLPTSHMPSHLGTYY
# Procedure, shortened: as §1
# ELF1 = ELF1 (Homo sapiens, UniProt P32519 1-619); details: protein: recombinant; tags: N-terminal GST; dsDNA, one strand shown
# Chain of ELF1 (P32519 whole entry): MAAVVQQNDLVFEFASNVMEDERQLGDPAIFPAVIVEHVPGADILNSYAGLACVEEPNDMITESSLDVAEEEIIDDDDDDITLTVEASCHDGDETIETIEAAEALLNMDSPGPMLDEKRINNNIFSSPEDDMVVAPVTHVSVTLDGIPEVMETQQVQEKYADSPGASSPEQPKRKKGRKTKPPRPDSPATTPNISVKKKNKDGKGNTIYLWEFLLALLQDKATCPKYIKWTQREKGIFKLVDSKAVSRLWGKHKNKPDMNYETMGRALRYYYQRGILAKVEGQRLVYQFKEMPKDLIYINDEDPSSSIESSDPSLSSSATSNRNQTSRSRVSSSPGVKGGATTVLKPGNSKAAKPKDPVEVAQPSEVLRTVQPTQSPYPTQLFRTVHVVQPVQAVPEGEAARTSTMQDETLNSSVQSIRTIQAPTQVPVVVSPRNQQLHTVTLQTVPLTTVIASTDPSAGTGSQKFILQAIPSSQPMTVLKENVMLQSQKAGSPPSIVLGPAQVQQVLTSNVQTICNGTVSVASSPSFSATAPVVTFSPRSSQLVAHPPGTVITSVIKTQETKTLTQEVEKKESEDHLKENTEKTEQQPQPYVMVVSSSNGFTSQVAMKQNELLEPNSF
# Procedure, shortened: as §1
# EHF = target: T5, EHF (Homo sapiens, UniProt Q9NZC4 1-300); details: protein: recombinant; tags: N-terminal GST; dsDNA, one strand shown
# T5 sequence: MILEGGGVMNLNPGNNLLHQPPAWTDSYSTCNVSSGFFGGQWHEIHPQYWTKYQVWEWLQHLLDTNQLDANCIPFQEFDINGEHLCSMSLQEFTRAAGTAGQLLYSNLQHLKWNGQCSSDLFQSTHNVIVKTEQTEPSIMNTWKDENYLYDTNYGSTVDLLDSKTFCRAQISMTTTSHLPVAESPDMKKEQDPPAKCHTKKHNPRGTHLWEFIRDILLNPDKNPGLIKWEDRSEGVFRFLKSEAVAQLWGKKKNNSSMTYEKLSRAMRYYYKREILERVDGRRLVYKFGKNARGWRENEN
# Procedure, shortened: as §1
# SPI1 = SPI1 (Homo sapiens, UniProt P17947 1-270); details: protein: recombinant; tags: N-terminal GST; dsDNA, one strand shown
# Procedure, shortened: as §1
# SPIB = SPIB (Homo sapiens, UniProt Q01892 1-262); details: protein: recombinant; tags: N-terminal GST; dsDNA, one strand shown
# Chain of SPIB (Q01892 whole entry): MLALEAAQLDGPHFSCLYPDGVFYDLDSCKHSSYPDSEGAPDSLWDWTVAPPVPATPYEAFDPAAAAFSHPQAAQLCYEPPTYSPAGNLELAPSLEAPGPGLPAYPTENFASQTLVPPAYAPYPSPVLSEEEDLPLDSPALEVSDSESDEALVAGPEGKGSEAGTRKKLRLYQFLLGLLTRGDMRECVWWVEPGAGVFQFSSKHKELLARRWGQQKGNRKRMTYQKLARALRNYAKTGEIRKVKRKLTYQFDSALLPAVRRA
# Procedure, shortened: as §1
# ELK3 = target: T6, ELK3 (Homo sapiens, UniProt P41970 1-407); details: protein: recombinant; tags: N-terminal GST; dsDNA, one strand shown
# T6 sequence: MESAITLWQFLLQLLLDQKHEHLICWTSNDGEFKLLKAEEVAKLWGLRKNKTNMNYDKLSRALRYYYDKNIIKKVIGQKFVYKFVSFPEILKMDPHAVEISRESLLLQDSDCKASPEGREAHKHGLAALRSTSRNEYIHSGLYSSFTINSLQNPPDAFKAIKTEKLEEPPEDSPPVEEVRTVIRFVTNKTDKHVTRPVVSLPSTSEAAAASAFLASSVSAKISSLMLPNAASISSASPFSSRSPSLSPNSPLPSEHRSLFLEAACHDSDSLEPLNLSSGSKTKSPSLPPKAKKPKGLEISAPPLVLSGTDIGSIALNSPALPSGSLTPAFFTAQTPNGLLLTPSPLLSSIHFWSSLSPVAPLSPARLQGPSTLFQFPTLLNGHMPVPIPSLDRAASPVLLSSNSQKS
# Procedure, shortened: as §1
# FEV = target: T7, FEV (Homo sapiens, UniProt Q99581 1-238); details: protein: recombinant; tags: N-terminal GST; dsDNA, one strand shown
# T7 sequence: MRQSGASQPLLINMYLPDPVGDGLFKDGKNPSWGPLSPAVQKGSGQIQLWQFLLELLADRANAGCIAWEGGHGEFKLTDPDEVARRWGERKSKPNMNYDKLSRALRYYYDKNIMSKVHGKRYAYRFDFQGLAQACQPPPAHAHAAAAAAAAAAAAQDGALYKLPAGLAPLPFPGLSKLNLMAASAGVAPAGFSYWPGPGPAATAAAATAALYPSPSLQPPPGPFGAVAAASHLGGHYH
# Procedure, shortened: as §1
# ETV5 = ETV5 (Homo sapiens, UniProt P41161 1-510); details: protein: recombinant; tags: N-terminal GST; dsDNA, one strand shown
# Chain of ETV5 (P41161 whole entry): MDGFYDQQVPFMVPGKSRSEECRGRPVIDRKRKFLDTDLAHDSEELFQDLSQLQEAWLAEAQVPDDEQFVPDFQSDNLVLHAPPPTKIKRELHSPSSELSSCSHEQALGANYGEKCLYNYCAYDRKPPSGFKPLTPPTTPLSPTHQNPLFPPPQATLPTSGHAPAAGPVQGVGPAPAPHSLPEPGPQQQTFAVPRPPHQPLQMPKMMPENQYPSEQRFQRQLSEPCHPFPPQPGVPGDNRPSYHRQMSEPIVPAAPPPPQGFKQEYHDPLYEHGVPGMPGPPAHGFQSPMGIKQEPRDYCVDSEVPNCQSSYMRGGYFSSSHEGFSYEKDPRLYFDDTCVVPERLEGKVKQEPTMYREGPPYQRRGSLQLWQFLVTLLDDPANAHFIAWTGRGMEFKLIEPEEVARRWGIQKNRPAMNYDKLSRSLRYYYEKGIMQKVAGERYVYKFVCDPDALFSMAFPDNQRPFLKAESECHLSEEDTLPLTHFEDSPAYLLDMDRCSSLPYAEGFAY
# Procedure, shortened: as §1
# HSF1 = HSF1 (Homo sapiens, UniProt Q00613 1-529); details: protein: recombinant; tags: N-terminal GST; chain copies: 3; dsDNA, one strand shown
# Chain of HSF1 (Q00613 whole entry): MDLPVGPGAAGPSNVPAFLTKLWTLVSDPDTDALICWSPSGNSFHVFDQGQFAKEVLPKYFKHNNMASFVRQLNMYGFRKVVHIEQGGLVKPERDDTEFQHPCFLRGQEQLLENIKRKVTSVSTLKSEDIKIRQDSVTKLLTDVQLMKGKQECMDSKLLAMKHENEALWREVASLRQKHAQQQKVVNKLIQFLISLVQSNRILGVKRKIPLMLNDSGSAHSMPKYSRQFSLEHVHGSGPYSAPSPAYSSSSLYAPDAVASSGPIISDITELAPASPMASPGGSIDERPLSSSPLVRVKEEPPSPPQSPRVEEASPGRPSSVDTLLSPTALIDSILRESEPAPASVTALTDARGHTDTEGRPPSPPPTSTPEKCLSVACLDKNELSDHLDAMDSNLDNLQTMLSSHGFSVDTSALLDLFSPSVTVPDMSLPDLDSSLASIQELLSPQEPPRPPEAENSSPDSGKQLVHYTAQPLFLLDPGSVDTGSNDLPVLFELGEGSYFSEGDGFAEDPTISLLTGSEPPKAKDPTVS
# Procedure, shortened: as §1
# SPIC = target: T8, SPIC (Homo sapiens, UniProt Q8N5J4 1-248); details: protein: recombinant; tags: N-terminal GST; dsDNA, one strand shown
# T8 sequence: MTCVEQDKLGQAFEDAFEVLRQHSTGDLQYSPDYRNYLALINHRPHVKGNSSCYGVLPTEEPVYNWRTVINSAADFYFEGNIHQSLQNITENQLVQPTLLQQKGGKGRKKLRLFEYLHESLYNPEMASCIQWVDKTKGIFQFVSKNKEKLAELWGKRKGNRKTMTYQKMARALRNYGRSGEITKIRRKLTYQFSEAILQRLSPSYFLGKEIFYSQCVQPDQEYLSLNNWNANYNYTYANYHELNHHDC
# Procedure, shortened: as §1
# ELF4 = ELF4 (Homo sapiens, UniProt Q99607 1-663); details: protein: recombinant; tags: N-terminal GST; dsDNA, one strand shown
# Chain of ELF4 (Q99607 whole entry): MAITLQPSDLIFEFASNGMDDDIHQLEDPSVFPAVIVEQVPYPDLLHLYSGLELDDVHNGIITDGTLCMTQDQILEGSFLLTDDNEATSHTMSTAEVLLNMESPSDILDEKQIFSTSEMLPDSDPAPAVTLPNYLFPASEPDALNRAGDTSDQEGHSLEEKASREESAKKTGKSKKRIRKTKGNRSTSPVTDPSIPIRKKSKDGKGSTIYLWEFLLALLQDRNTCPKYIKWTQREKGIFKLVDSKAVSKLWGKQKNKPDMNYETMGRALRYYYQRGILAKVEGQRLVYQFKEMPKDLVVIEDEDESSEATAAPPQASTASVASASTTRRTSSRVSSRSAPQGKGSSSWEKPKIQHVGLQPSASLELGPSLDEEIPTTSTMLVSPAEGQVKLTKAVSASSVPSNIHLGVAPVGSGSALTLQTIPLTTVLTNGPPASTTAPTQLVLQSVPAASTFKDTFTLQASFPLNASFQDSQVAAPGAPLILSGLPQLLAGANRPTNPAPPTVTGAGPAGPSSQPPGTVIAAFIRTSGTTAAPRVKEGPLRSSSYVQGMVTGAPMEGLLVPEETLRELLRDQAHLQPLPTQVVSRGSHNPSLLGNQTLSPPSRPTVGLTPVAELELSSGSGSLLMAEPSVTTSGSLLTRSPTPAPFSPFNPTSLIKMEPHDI
# Procedure, shortened: as §1
# ELK4 = target: T9, ELK4 (Homo sapiens, UniProt P28324-2 1-405); details: protein: recombinant; tags: N-terminal GST; dsDNA, one strand shown
# T9 sequence: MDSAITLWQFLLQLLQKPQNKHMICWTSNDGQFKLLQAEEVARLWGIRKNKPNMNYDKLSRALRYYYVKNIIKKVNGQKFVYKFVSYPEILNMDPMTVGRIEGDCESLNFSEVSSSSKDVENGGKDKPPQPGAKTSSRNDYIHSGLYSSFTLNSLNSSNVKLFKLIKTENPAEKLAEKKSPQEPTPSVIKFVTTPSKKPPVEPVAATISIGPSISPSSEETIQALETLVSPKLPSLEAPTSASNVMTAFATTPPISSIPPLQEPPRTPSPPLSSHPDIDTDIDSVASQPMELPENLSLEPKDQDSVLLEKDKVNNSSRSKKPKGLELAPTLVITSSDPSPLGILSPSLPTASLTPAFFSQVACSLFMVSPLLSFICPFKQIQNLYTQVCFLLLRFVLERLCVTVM
# Procedure, shortened: as §1
# ETV2 = target: T10, ETV2 (Homo sapiens, UniProt O00321 1-342); details: protein: recombinant; tags: N-terminal GST; dsDNA, one strand shown
# T10 sequence: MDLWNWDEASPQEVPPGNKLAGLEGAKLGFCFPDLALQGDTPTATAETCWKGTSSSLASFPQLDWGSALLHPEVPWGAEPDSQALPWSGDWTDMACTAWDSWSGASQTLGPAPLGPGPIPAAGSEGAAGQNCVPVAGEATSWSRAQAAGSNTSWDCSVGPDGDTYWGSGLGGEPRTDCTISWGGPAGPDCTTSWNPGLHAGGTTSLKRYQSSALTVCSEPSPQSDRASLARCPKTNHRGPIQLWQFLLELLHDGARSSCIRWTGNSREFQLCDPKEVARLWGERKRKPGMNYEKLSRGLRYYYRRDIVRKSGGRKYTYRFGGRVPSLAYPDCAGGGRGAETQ
# Procedure, shortened: as §1
# ELF3 = target: T11, ELF3 (Homo sapiens, UniProt P78545 1-371); details: protein: recombinant; tags: N-terminal GST; dsDNA, one strand shown
# T11 sequence: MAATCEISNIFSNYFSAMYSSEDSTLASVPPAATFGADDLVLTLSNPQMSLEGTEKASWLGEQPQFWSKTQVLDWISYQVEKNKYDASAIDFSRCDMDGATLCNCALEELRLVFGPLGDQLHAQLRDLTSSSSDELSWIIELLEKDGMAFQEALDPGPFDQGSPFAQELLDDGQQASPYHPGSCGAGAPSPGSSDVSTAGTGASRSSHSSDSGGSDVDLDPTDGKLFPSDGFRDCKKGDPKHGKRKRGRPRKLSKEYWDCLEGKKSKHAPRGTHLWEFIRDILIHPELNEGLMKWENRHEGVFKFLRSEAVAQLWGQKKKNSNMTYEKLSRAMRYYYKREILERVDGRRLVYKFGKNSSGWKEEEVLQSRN
# Procedure, shortened: as §1
# CRX = CRX (Homo sapiens, UniProt O43186 1-299); details: protein: recombinant; tags: N-terminal GST; dsDNA, one strand shown
# Chain of CRX (O43186 whole entry): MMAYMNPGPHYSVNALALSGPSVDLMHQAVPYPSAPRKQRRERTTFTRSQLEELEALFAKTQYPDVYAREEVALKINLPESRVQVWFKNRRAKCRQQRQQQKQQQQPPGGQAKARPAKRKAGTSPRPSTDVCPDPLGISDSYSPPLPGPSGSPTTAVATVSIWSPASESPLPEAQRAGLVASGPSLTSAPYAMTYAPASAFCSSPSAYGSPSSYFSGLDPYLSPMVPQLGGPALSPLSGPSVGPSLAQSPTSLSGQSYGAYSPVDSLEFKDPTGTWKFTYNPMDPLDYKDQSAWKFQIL
# Procedure, shortened: as §1
# ETV1 = ETV1 (Homo sapiens, UniProt P50549 1-477); details: protein: recombinant; tags: N-terminal GST; dsDNA, one strand shown
# Chain of ETV1 (P50549 whole entry): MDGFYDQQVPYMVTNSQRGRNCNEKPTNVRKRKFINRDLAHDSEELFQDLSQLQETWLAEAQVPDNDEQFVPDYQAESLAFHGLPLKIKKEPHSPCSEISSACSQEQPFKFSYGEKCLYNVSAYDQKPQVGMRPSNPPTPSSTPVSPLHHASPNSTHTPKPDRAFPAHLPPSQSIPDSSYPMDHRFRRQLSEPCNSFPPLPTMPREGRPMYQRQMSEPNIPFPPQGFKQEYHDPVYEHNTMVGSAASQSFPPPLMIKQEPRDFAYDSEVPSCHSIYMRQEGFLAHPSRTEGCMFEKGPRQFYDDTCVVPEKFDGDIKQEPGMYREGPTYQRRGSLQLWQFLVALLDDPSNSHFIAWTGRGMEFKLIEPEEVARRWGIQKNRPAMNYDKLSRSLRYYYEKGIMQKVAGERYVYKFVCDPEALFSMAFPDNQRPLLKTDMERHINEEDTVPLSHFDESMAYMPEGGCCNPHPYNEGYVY
# Procedure, shortened: as §1
sequence,measurement,setting,value
TAGTTA,binding signal,FLI1,"1.19 fold enrichment (6-mer frequency, TF over GST control)"
same,binding signal,ELK1,"1.2 fold enrichment (6-mer frequency, TF over GST control)"
same,binding signal,GABPA,"1.2 fold enrichment (6-mer frequency, TF over GST control)"
same,binding signal,ERG,"1.12 fold enrichment (6-mer frequency, TF over GST control)"
same,binding signal,ELF1,"1.11 fold enrichment (6-mer frequency, TF over GST control)"
same,binding signal,EHF,"1.12 fold enrichment (6-mer frequency, TF over GST control)"
same,binding signal,SPI1,"1.09 fold enrichment (6-mer frequency, TF over GST control)"
same,binding signal,SPIB,"1.19 fold enrichment (6-mer frequency, TF over GST control)"
same,binding signal,ELK3,"1.12 fold enrichment (6-mer frequency, TF over GST control)"
same,binding signal,FEV,"1.07 fold enrichment (6-mer frequency, TF over GST control)"
same,binding signal,ETV5,"1.19 fold enrichment (6-mer frequency, TF over GST control)"
same,binding signal,HSF1,"1.26 fold enrichment (6-mer frequency, TF over GST control)"
same,binding signal,SPIC,"1.11 fold enrichment (6-mer frequency, TF over GST control)"
same,binding signal,ELF4,"1.15 fold enrichment (6-mer frequency, TF over GST control)"
same,binding signal,ELK4,"1.26 fold enrichment (6-mer frequency, TF over GST control)"
same,binding signal,ETV2,"1.09 fold enrichment (6-mer frequency, TF over GST control)"
same,binding signal,ELF3,"1.29 fold enrichment (6-mer frequency, TF over GST control)"
same,binding signal,CRX,"1.54 fold enrichment (6-mer frequency, TF over GST control)"
same,binding signal,ETV1,"1.05 fold enrichment (6-mer frequency, TF over GST control)"
